# Screens as filed in PubChem BioAssay.
# In the library only some 1.1% were active in any assay of this set; here they are far more common.
# GALR2 agonist – activates the human galanin receptor 2. O43603. GALR2-expressing cells, agonist activation read-out. activation, % (no concentration beside the values). 140,000 tested, 0.48% active; in the data active = activation above about 5%, passing the limit was not always enough;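 also: 0% = vehicle buffer wells and 100% = reference agonist at full effect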
# Target sequence (O43603 whole entry, looked up): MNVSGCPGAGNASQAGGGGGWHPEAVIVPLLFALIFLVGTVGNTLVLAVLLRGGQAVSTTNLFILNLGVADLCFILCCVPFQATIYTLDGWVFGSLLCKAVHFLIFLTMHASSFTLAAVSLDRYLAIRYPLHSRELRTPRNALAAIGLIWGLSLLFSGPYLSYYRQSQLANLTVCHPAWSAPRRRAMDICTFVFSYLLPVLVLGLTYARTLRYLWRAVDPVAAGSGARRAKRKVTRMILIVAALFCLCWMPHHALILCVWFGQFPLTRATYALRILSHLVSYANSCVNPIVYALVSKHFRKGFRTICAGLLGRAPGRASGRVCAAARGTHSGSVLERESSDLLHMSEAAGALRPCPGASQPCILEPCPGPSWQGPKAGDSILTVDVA
# S1P2 blocker – antagonists of human S1P2 receptor. cell-based S1P2 antagonist assay, inhibition at 5 uM. inhibition, % at 5 µM. 97,000 tested, 0.21% active; in the data active = inhibition above about 45%;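 also: CRE beta-lactamase reporter cells expressing human S1P2 stimulated with S1P; 0% = agonist at EC80 alone and 100% = agonist plus reference antagonist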
# GALR2 antag – antagonists of human galanin receptor 2 (GALR2); O43603; GALR2-expressing cells, antagonist mode; inhibition, % at 4 µM; 140,000 tested, 0.39% active; AID 828;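 also: cells stimulated with galanin 1-16 at roughly its EC80; 0% = agonist challenge control and 100% = basal control without agonist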
# S1P2 ag – activates the human S1P2 receptor; S1P2-expressing cell line, agonist reporter read-out; activation, % at 4.5 µM; 97,000 tested, 0.46% active; AID 729; in the data active = activation above about 16%;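 also: 0% = vehicle low control and 100% = maximal reference agonist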
# GALR2 ant conf – GALR2 (human) antagonism confirmed; shares compounds with GALR2 antag; GALR2-expressing cells, antagonist mode, inhibition; inhibition, % at 4 µM; 480 tested, 60% active;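 also: cells stimulated with galanin at about its EC80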
# BLA inh counter – counter-screen for GALR2 antagonists: beta-lactamase reporter inhibitors | shares compounds with GALR2 antag | CHO NFAT-BLA reporter, beta-lactamase FRET, thapsigargin-stimulated | inhibition, % at 4.2 µM | 480 tested, 36% active;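 active = inhibition above the mean inhibition across tested compounds plus 3 SD, cut at about 27% in these data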;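 also: 0% = 500 nM thapsigargin stimulated wells and 100% = unstimulated BSA only wells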
# Active calls of the source: *; / = not tested or not shown. Rule as the data show it, unless noted: active = inhibition above about 27%; inactive = the rest.
SMILES,GALR2 agonist,S1P2 blocker,GALR2 antag,S1P2 ag,GALR2 ant conf,BLA inh counter
Cc1nn(Cc2c(Cl)cccc2Cl)c(C)c1N,0,16,-9,-3,/,/
CC(C)(O)C#Cc1ccc(C(=O)NCc2ccccc2)s1,-1,4,7,1,/,/
Cc1cccc(NC(=O)/C=C/c2ccc([N+](=O)[O-])s2)c1,0,/,32*,/,46*,47*
Cc1nn(-c2ccccc2)c(N2CCCC2)c1/C=N/n1cnc2scc(-c3ccccc3)c2c1=O,-2,23,-5,-9,/,/
N#C/C(=C/c1ccc(-c2ccc(S(N)(=O)=O)cc2)o1)c1nc2ccccc2s1,0,/,28*,/,41*,52*
COc1ccc(OC)c(S(=O)(=O)N2CCCCCC2)c1,-2,/,28*,/,2,0
Cc1cccc(S(=O)(=O)C(C#N)c2nc3ccccc3nc2N2CC(C)OC(C)C2)c1 (stereo unspecified),0,17,28*,-6,2,-1
COc1cc(-c2nn3c(COc4ccccc4)nnc3s2)cc(OC)c1OC,-1,/,11,/,/,/
CCc1ccccc1NC(=S)N1CCN(c2ccccn2)CC1,-3,/,28*,/,12,-3
Cc1ccc(S(=O)(=O)CC2CSc3nc4ccccc4n32)cc1 (stereo unspecified),-1,58*,36*,-5,29*,7
COC(=O)C1CCCN1S(=O)(=O)c1ccc2ccccc2c1 (stereo unspecified),-1,9,-5,-5,/,/
O=C(CCCCCn1c(=O)[nH]c2ccccc2c1=O)NCCCN1CCN(c2ccccc2F)CC1,-1,28,-1,-2,/,/
CCCCCCCCCCn1c2c(c(=N)c3c1CCC3)CCC2,-4,87*,36*,-5,30*,57*
CCCCNC(=O)COC(=O)c1c2c(nc3ccccc13)/C(=C/c1cccs1)CC2,8.0*,/,27*,/,41*,51*
Oc1ccccc1/C=N/Nc1ccccc1,-1,/,30*,/,38*,13
COc1ccccc1-n1nc(C(=O)Nc2ccc3c(c2)OCO3)c2ccccc2c1=O,-2,/,42*,/,26,31*
CCNC(=O)CSc1nnc(-c2cc(-c3ccc(Cl)cc3)nc3ccccc23)o1,0,/,-11,/,/,/
CC1=C(C)/C(=N\OS(=O)(=O)c2ccccc2)C=CC1=O,-2,96*,77*,-1,78*,71*
CCOC(=O)N1CCN(c2ncnc3c2[nH]c2ccc(F)cc23)CC1,-2,58*,38*,-7,47*,4
CCOC(=O)/C(=C\c1cccnc1)C(=O)c1cc(C(C)=O)c(Nc2ccccc2)s1,-3,60*,54*,15,79*,71*
Cn1cnc([N+](=O)[O-])c1S(=O)(=O)c1ccc(Cl)cc1,-1,/,38*,/,41*,21
CC(C)(C)C1=C(C#N)C(c2ccncc2)C(C#N)=C(N)O1 (stereo unspecified),1,/,32*,/,14,4
COc1cc(C(=O)NC(=S)Nc2ccc([N+](=O)[O-])cc2C)cc(OC)c1OC,-1,/,50*,/,7,4
Cc1ccc2c(CSc3nc4nc(C)cc(C)n4n3)cc(=O)oc2c1,3,-34,-11,14,/,/
Nc1c(C(=O)Nc2nccs2)sc2nc(-c3cccs3)cc(C(F)(F)F)c12,-1,19,47*,-7,27,15
SMILES,GALR2 agonist,S1P2 blocker,GALR2 antag,S1P2 ag,GALR2 ant conf,BLA inh counter
Nc1ccc2c(c1)C/C(=C/c1ccco1)C2=O,-2,/,29*,/,33*,36*
CCCCC1CC1C(=O)Nc1ccc(OC)c(OC)c1 (stereo unspecified),-2,/,10,/,/,/
C=CCn1c(C)cc(C(=O)Cn2ncc(Cl)c(Cl)c2=O)c1C,-2,/,57*,/,46*,21
COc1cccc(/C=N/Nc2nc(N3CCCC3)nc(N3CCCC3)n2)c1O,-1,-6,29*,-10,17,3
O=C(c1cccc(Br)c1)c1cn(-c2ccccc2)nc1C(=O)c1ccccc1,-1,4,4,-7,/,/
Cc1cc(C)nc(SCc2ccc(C(=O)N/N=C/c3cccc(O)c3O)cc2)n1,-1,/,28*,/,22,28*
CCOc1ccc(-c2nnc3n2N=C(c2ccc(OC)cc2)CS3)cc1,-2,-25,-1,2,/,/
N#Cc1c(-c2ccccc2F)cc(C2CC2)nc1SCC(=O)c1cccs1,-1,/,28*,/,32*,32*
CCN1CCN(Cc2ccc(NC(=O)CC3Oc4ccc(C)cc4NC3=O)cc2)CC1 (stereo unspecified),-2,16,34*,-6,2,3
COc1cc(C(=O)NCc2nnc(SCC(=O)N3CCc4ccccc43)o2)cc(OC)c1OC,-2,45,7,-9,/,/
Cn1c(=O)[nH]c(=O)c2c1nc(N(CCO)Cc1ccccc1)n2CCCc1ccccc1,-1,-22,-12,-1,/,/
NS(=O)(=O)c1ccc(NC(=O)COC(=O)CCNC(=O)NC23CC4CC(CC(C4)C2)C3)cc1,-2,18,-16,-2,/,/
CCOC(=O)C1=C(CSc2nc(-c3ccccc3)ccc2C#N)OC(N)=C(C#N)C1c1ccccc1 (stereo unspecified),-1,-4,17,-5,/,/
O=C(Nc1ccc(S(=O)(=O)N2CCOCC2)cc1)c1ccc(CN2CCc3ccccc3C2)cc1,-2,85*,28*,-7,46*,18
COc1ccc(S(=O)(=O)Nc2cc(Sc3ncn[nH]3)c(O)c3ccccc23)cc1,0,5,49*,-2,17,16
CC1CCc2c(sc(NC(=O)CSc3nc4c(c(C(F)(F)F)n3)CCc3ccccc3-4)c2C(N)=O)C1 (stereo unspecified),-1,/,6,/,/,/
Cc1ccc(/C=C(\C#N)c2nc3ccccc3[nH]2)s1,-3,-19,30*,-2,34*,21
COc1cc(OC)nc(-n2ncc(Br)c(Br)c2=O)n1,-2,/,103*,/,103*,105*
N=c1c(C(=O)NC2CCCC2)cc2c(=O)n3ccccc3nc2n1C1CCCC1,3,-11,-9,6,/,/
CCCN1C(=O)/C(=N\OCC(=O)NC23CC4CC(CC(C4)C2)C3)c2ccccc21,-1,/,5,/,/,/
Cc1c(C(=O)OCC(=O)Nc2ccc3c(c2)OCO3)cccc1[N+](=O)[O-],-1,/,6,/,/,/
CCS(=O)(=O)c1c([N+](=O)[O-])ncn1C,-3,/,28*,/,23,1
COc1cc(C(=O)O/N=C2\C=CC(=O)C(C)=C2)cc(OC)c1OC,-3,29,77*,-7,33*,44*
Cc1cc(C)c2nc(NC(=O)[C@@H](NC(=O)c3cccc(S(=O)(=O)N4CCOCC4)c3)C(C)C)sc2c1,1,/,3,/,/,/
CCCCN1CCc2[nH]c(=S)[nH]c(=O)c2C1,0,/,1,/,/,/
SMILES,GALR2 agonist,S1P2 blocker,GALR2 antag,S1P2 ag,GALR2 ant conf,BLA inh counter
COc1ccc(Nc2cnn(-c3nc4ccccc4s3)c(=O)c2Cl)cc1,0,/,44*,/,52*,58*
Cc1nc2ccc(NC(=O)c3ccc(F)c(S(=O)(=O)N4CCOCC4)c3)cc2s1,0,18,10,-6,/,/
CC1(C)CC(=O)C(C(C2=C(O)CC(C)(C)CC2=O)c2cccc(O)c2)C(=O)C1 (stereo unspecified),-2,19,0,-7,/,/
Cc1nnc(SCC(=O)Nc2cccc(S(=O)(=O)N(C)c3ccccc3)c2)s1,0,/,32*,/,35*,9
O=C(N/N=C/C(Br)=C\c1ccccc1)c1n[nH]c2c1CCC2,3,-8,33*,-2,38*,61*
COc1cccc2cc(C(=O)n3ccc(C)n3)c(=O)oc12,-1,12,6,-5,/,/
O=C(/C(=C/c1ccc(Cl)cc1)c1nc2ccccc2[nH]1)c1cccs1,-3,40,26,-12,/,/
